# Structures can show the parent of a compound that is named as a salt. Unmarked numbers belong to inactive results.
# What was measured:
# Conditions in all cases: 20 µM
# [1] = test system: Salmonella enterica typhimurium; experiment: growth AUC normalised to DMSO control (fraction of control); higher = less growth inhibition, active = hit call of the paper
# In short: (§1)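 Pathogens passaged twice anaerobically were inoculated at a starting OD578 of 0.01 into pre-reduced mGAM plates with drug at 20 μM and 1% DMSO, sealed with breathable membranes. Haemophilus parainfluenzae medium was supplemented with hemin and NAD. OD578 was read hourly for 24 h, with three biological replicates. Growth-curve AUC was computed by the trapezoidal rule up to the exponential-to-stationary transition and normalised to DMSO controls on the same plate.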
# Shigella flexneri = experiment: as above
# In short: as §1
# Vibrio cholerae = experiment: as above
# In short: as §1
# [2] = test system: Yersinia pseudotuberculosis; experiment: as above
# In short: as §1
# P. vulgatus RND KO = experiment: growth AUC normalised to DMSO control (median) (fraction of control); higher = less growth inhibition, active = hit call of the paper
# In short: (§2)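 For normalised area under the curve, growth curves were truncated at entry into stationary phase, integrated by the trapezoidal rule and divided against vehicle wells on the same plate. The curves came from strains passaged twice overnight without oxygen and then grown in mGAM in 96-well plates at a starting OD578 of 0.01. Each well held an approved-drug library compound at 20 μM with 1% DMSO, and OD578 was read hourly for 24 h in an anaerobic incubator. Values are medians of three biological replicates.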
# P. vulgatus WT = experiment: as above
# In short: as §2
# [3] = test system: S. enterica typhimurium WT; experiment: as above
# In short: as §2
# [4] = test system: S. enterica typhimurium tolC KO; experiment: as above
# In short: as §2
# 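Throughout, for growth AUC normalised to DMSO control (median): active when median AUC fell below 0.1.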
SMILES,growth AUC normalised to DMSO control [1],growth AUC normalised to DMSO control (Shigella flexneri),growth AUC normalised to DMSO control (Vibrio cholerae),growth AUC normalised to DMSO control [2],growth AUC normalised to DMSO control (P. vulgatus RND KO),growth AUC normalised to DMSO control (P. vulgatus WT),growth AUC normalised to DMSO control [3],growth AUC normalised to DMSO control [4]
Cc1cc(=O)n(-c2ccccc2)n1C [Antipyrine],1,1.01,1.01,1,1,1.04,0.989,1.01
CN(C)CCn1nnnc1SCC1=C(C(=O)O)N2C(=O)[C@@H](NC(=O)Cc3csc(N)n3)[C@H]2SC1 [Cefotiam hydrochloride],0.0032 (active),0.0159 (active),0.0593 (active),0.03 (active),0.0136 (active),0.00849 (active),0.00304 (active),0.00289 (active)
COc1ccc(C(=O)NCc2ccc(OCCN(C)C)cc2)cc1OC [Itopride],0.996,1.05,1.07,1.03,1.02,1.06,1.02,1
CNCC(O)c1ccc(OC(=O)C(C)(C)C)c(OC(=O)C(C)(C)C)c1 (stereo not given) [Dipivefrin hydrochloride],1.01,1.04,1.05,1.01,1.02,1.03,1.02,0.953
NC[C@@H]1O[C@H](O[C@H]2[C@@H](O)[C@H](O[C@@H]3[C@@H](O)[C@H](N)C[C@H](N)[C@H]3O[C@H]3O[C@H](CO)[C@@H](O)[C@H](O)[C@H]3N)O[C@@H]2CO)[C@H](N)[C@@H](O)[C@@H]1O [Paromomycin sulfate],1.01,0.993,1.01,0.997,1,0.991,1,1
CCN1C(=O)NC(c2ccccc2)C1=O (stereo not given) [Ethotoin],0.995,0.99,0.996,0.992,1,0.993,0.987,1
O=C(O)CN(CCN(CC(=O)O)CC(=O)O)CCN(CC(=O)O)CC(=O)O [Pentetic acid],1,1.01,1.03,1.07,1.05,1.08,1.02,0.998
C[N+](C)(CCOc1ccccc1)Cc1ccccc1.O=C([O-])c1cc2ccccc2cc1O [Bephenium hydroxynaphthoate],1.05,1.04,1.03,1.03,0.998,0.991,0.989,0.977
CN(C)CCCC1(c2ccc(F)cc2)OCc2cc(C#N)ccc21 (stereo not given) [Citalopram hydrobromide],0.998,0.994,1,1.01,1.02,0.982,1,0.991
CC(=O)Nc1nnc(S(N)(=O)=O)s1 [Acetazolamide],0.969,0.962,1.03,0.984,0.995,0.974,0.994,0.998
CCOc1ccc2c(c1)C(C)=CC(C)(C)N2 [Ethoxyquin],0.998,0.95,0.958,0.986,0.971,0.972,1.01,1
CCC(Cc1c(I)cc(I)c(N)c1I)C(=O)O (stereo not given) [Iopanoic acid],1.01,1.01,1.01,0.989,0.999,1,1.01,0.987
O=C(NCC1CCCCN1)c1cc(OCC(F)(F)F)ccc1OCC(F)(F)F (stereo not given) [Flecainide acetate],0.995,0.966,0.988,0.989,1,1.03,1,1
CC1(C)S[C@@H]2[C@H](NC(=O)[C@H](NC(=O)N3CCNC3=O)c3ccccc3)C(=O)N2[C@H]1C(=O)O [Azlocillin sodium salt],0.766 (active),0.0935 (active),0.78 (active),0.281 (active),0.0105 (active),0.0107 (active),0.887,0.00584 (active)
CC(C(=O)O)c1ccc2c(c1)Cc1cccnc1O2 (stereo not given) [Pranoprofen],0.999,0.976,0.993,1.01,1.04,1.04,1.01,1
COc1ccc(/C=C/C(=O)Nc2ccccc2C(=O)O)cc1OC [Tranilast],0.999,0.973,0.992,1.01,0.999,1.02,1.04,0.952
Cc1ccc(S(=O)(=O)NC(=O)NN2CCCCCC2)cc1 [Tolazamide],1.02,1.04,1.03,0.997,1.01,1.02,1.01,0.999
Cc1ccnc(NS(=O)(=O)c2ccc(N)cc2)n1 [Sulfamerazine],0.973,1.03,0.977,1.01,0.988,1.01,0.986,0.998
CCCCC(O)c1ccccc1 (stereo not given) [Fenipentol],0.997,0.986,1.01,0.995,1,0.988,1,1
CO/N=C(\C(=O)N[C@@H]1C(=O)N2C(C(=O)O)=C(COC(C)=O)CS[C@H]12)c1csc(N)n1 [Cefotaxime sodium salt],0.00568 (active),0.0409 (active),0.0691 (active),0.0555 (active),0.00835 (active),0.0141 (active),0.00974 (active),0.00366 (active)
CC(=O)NC[C@H]1CN(c2ccc(N3CCOCC3)c(F)c2)C(=O)O1 [Linezolid],0.885 (active),0.806 (active),0.0187 (active),0.916,0.00951 (active),0.011 (active),0.918,0.223
Clc1ccc2nsnc2c1NC1=NCCN1 [Tizanidine hydrochloride],0.977,0.988,0.993,1,0.992,1,1.01,0.998
C#C[C@]1(O)CC[C@H]2[C@@H]3CCC4=CCCC[C@@H]4[C@H]3CC[C@@]21C [Lynestrenol],0.997,0.973,1.01,0.972,0.945,0.976,1.02,1
CCn1cc(C(=O)O)c(=O)c2cc(F)c(N3CCNC(C)C3)c(F)c21 (stereo not given) [Lomefloxacin hydrochloride],0.00422 (active),0.0101 (active),0.0243 (active),0.0292 (active),0.035 (active),0.11,0.0147 (active),0.0041 (active)
Cc1cc(C(=O)NNCc2ccccc2)no1 [Isocarboxazid],0.994,1.02,1.03,0.996,1.05,1.05,0.998,0.993
CN1C(=O)CC(c2ccccc2)C1=O (stereo not given) [Phensuximide],1.01,1.04,1.03,1.02,1.02,1.04,1,0.993
Cc1cnc(NC(=O)C2=C(O)c3ccccc3S(=O)(=O)N2C)s1 [Meloxicam],1.01,0.953,0.837 (active),1,0.982,0.991,0.994,0.947
Cc1[nH]c(=O)c(C#N)cc1-c1ccncc1 [Milrinone],0.949,0.999,0.968,0.989,0.988,0.995,0.987,0.936
NS(=O)(=O)c1cc(C(=O)O)cc(N2CCCC2)c1Oc1ccccc1 [Piretanide],1.03,1.07,1.08,1.01,1.06,1.07,1,0.997
Cc1cc(CC(=O)O)n(C)c1C(=O)c1ccc(Cl)cc1 [Zomepirac sodium salt],0.997,1,0.995,1,0.992,1.01,0.991,1.02

# From the supplement of paper PMC12350171
